Screening data (PubChem BioAssay)
EWS-Fli inh – EWS/Fli transcriptional activity inhibition. A673 NR0B1-luciferase reporter, viability-normalised. inhibition, % at 12.6 µM. 350,000 tested, 0.67% active. AID 651661;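 active means mean inhibition of at least 50% after viability correction, with every replicate also passing that limit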;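 further: firefly luciferase signal divided by Alamar Blue viability fluorescence both relative to DMSO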
PAX8 reporter – inhibitors of PAX8 transcriptional activity in RMG-I cells. AID 652154. inhibition, % at 12.6 µM. RMG-I TPO-luciferase reporter, SteadyGlo, 24 h. 360,000 tested, 1.2% active;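 active means mean replicate inhibition at least 60% with every replicate also reaching 60%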;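 further: luciferase light reporting Pax8 driven TPO promoter activity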
F508del corr – CFTR F508del correction in bronchial cells | CFBE cells, YFP halide quenching; stimulated with forskolin plus potentiator P3; % fluorescence drop versus neutral controls | activity (quench increase), % at 7.58 µM | 350,000 tested, 0.36% active | AID 720511;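 active means mean added fluorescence quench of at least 8% versus neutral control, with both replicates also reaching 8%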;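 further: cells transiently co-express mutant CFTR-F508del with the halide-sensitive YFP; corrector assay measuring rescue of mutant channel to the surface after 24 h compound exposure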
HIV Env fusion – inhibitors of HIV Env-mediated cell fusion; HeLa-JRFL Env/CEM21 cell fusion, luciferase; inhibition, % at 12.3 µM; AID 651610; 360,000 tested, 1.1% active;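 active means mean replicate inhibition score of at least 50 and every replicate individually at or above 50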
FXN GAA850 act – increases GAA850 frataxin promoter reporter activity | HEK293 lucGAA850 FXN promoter luciferase reporter, 24 h; percent of 10 µM SAHA response | activation, % at 6 µM | 360,000 tested, 0.56% active;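 active means activation above the average of all compounds screened plus 3 SD, cutoff fixed separately per campaign, cut at about 7.5% in these data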
GAA30 counter – counter-screen for GAA850 frataxin promoter activators: GAA30 promoter activation | shares compounds with FXN GAA850 act | HEK293 lucGAA30 FXN promoter luciferase, 24 h; DMSO = 0%, 5 µM ipriflavone = 100% | activation, % at 6 µM | 1,900 tested, 66% active | AID 588350;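 active means mean activation above the mean of solvent-only control wells plus 3 SD, cut at about 22% in these data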;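 further: counterscreen of GAA850 promoter hits where activity marks nonselective or luminescence artifacts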
FXN GAA850 conf – confirmation of GAA850 frataxin (FXN) promoter activators. shares compounds with FXN GAA850 act. AID 588351. activation, % at 6 µM. HEK293 lucGAA850 FXN promoter luciferase reporter, 24 h; 100% = activation by SAHA. 1,900 tested, 86% active;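 active means mean activation above a set limit taken from the primary screen, cut at about 8% in these data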
Each line names hits and unclear results; the compound was inactive in the other large screens (follow-up assays come after a bar, where shown). Shown are actives, neighbours in structure and some others; about 2.5% of the full set was active somewhere.

Nc1nc(-c2ccccc2)cc(-c2ccccc2O)n1	FXN GAA850 act 9.3 (no result: EWS-Fli inh, PAX8 reporter, F508del corr) | GAA30 counter 53.5 | FXN GAA850 conf 47.6
CCc1ccc(O)c(-c2cc(C(=O)Nc3cccnc3)[nH]n2)c1	FXN GAA850 act 7.8 | GAA30 counter 97 | FXN GAA850 conf 31
COc1cccc(/C=C2\SC(=S)N(CCC(=O)NC3C=CS(=O)(=O)C3)C2=O)c1 (centres undefined)	FXN GAA850 act 10 | GAA30 counter 30 | FXN GAA850 conf 14
CCCNC(=O)Nc1ccc2c(c1)C(=O)N(C)C[C@@H](OC)[C@H](C)CN(C(C)=O)[C@@H](C)CO2	none (no result: FXN GAA850 act)
CCc1ccc(-c2cn(C3CCCCC3)c(=S)[nH]2)cc1	FXN GAA850 act 8.0 | GAA30 counter 58 | FXN GAA850 conf 24
O=C(Cc1csc(Nc2nc(=S)[nH]c3ccccc23)n1)NCc1ccc(Cl)cc1	none (no result: PAX8 reporter, HIV Env fusion)
COc1ccc(CCNC(=O)c2cc(-c3ccco3)on2)cc1OC	FXN GAA850 act 12.7 | GAA30 counter 77.0 | FXN GAA850 conf 33.7
CN(C)c1ccc(O)c2c1CC1CC3[C@@H](N(C)C)C(=O)C(C(N)=O)=C(O)[C@]3(O)C(=O)C1=C2O (some centres undefined)	HIV Env fusion 73.4, FXN GAA850 act 15.0 | GAA30 counter 28.7 | FXN GAA850 conf 10.2
O=C(Nc1ccc(Cl)cc1Cl)c1ccc2c(=O)n3c(nc2c1)CCC3	none
CCCNC(=O)N(C)C[C@@H]1Oc2ncc(-c3ccc(F)cc3)cc2C(=O)N([C@H](C)CO)C[C@H]1C	none (no result: PAX8 reporter, FXN GAA850 act)
COc1cccc(/C=N/Nc2ccc([N+](=O)[O-])cc2)c1O	FXN GAA850 act 8.1 | GAA30 counter 105.7 | FXN GAA850 conf 35.0
Cc1ccc(NC2=C/C(=N\S(=O)(=O)c3cccs3)c3ccccc3C2=O)c(C)c1	none (no result: EWS-Fli inh, PAX8 reporter, F508del corr, HIV Env fusion)
COCC(=O)N1CC2(C1)[C@@H](c1ccccc1)[C@@H](CO)N2CCC(F)(F)F	none (no result: HIV Env fusion, FXN GAA850 act)
CC(C)(C)C(=O)Cn1ncc(N2CCOCC2)c(Br)c1=O	none
O=C(Nc1ccc(C(F)(F)F)cc1)N[C@@H]1CC[C@H](CCn2cc(C3(O)CCCC3)nn2)O[C@@H]1CO	none (no result: FXN GAA850 act)
Cc1ccc(NC(=O)C(NC2CCCc3ccccc32)c2ccccc2)c([N+](=O)[O-])c1 (centres undefined)	HIV Env fusion 86.5, FXN GAA850 act 9.6 (no result: EWS-Fli inh, F508del corr) | GAA30 counter inactive | FXN GAA850 conf 17.1
COc1cc(/C=C/c2ccc3cccc(O)c3n2)cc(OC)c1OC	none
CC(NC(=O)/C(C#N)=C/c1ccc([N+](=O)[O-])o1)c1ccccc1 (centres undefined)	EWS-Fli inh 69, FXN GAA850 act 10 | GAA30 counter inactive | FXN GAA850 conf 8.5
Cc1ccc(S(=O)(=O)Nc2ccc3c(c2)C(=O)N([C@@H](C)CO)C[C@@H](C)[C@H](CN(C)C(=O)Nc2ccc(C(F)(F)F)cc2)O3)cc1	none (no result: PAX8 reporter, HIV Env fusion, FXN GAA850 act)
O=S(=O)(CCN1CCN(C(c2ccccc2)c2ccccc2)CC1)C(F)(F)F	FXN GAA850 act 7.8 (no result: EWS-Fli inh, PAX8 reporter, F508del corr, HIV Env fusion) | GAA30 counter 37.5 | FXN GAA850 conf 15.8
CN1CCN(C(=O)C[C@H]2CC[C@@H]3[C@H](COC[C@@H](O)CN3Cc3ccc(Oc4ccccc4)cc3)O2)CC1	none (no result: HIV Env fusion, FXN GAA850 act)
C[C@@H]1CN([C@H](C)CO)C(=O)CCCn2cc(nn2)CO[C@@H]1CN(C)C(=O)Nc1ccccc1C(F)(F)F	none (no result: HIV Env fusion, FXN GAA850 act)
C[C@@H]1CN([C@@H](C)CO)C(=O)Cc2cc(NC(=O)CCCCCC(=O)Nc3ccccc3N)ccc2O[C@@H]1CN(C)S(=O)(=O)c1cn(C)cn1	none (no result: PAX8 reporter, FXN GAA850 act)
Cc1ccc(CNc2nc(NCC3CC3)nc3ccsc23)c(C)c1	none
COc1ccc(NC(=O)c2ccco2)cc1NC(=O)c1cccs1	FXN GAA850 act 9.4 (no result: EWS-Fli inh, PAX8 reporter, F508del corr) | GAA30 counter 23 | FXN GAA850 conf inactive
CCOc1ccc(N/C(SCc2cccc([N+](=O)[O-])c2)=C(/C#N)C(N)=O)cc1	none
C[C@@H]1CN([C@H](C)CO)C(=O)Cc2cc(NC(=O)Nc3ccc(F)cc3)ccc2O[C@H]1CN(C)C(=O)Nc1ccc2c(c1)OCO2	none (no result: FXN GAA850 act)
CCCCOc1ccc(C2=NNC(=O)CC2)cc1	FXN GAA850 act 10.4 (no result: F508del corr) | GAA30 counter 42.3 | FXN GAA850 conf 14.8
COC1OC2COC(c3ccccc3)OC2C(O)C1N (centres undefined)	none (no result: F508del corr)
Cc1cc2nc3ccc(N(C)C)cc3nc2cc1N	FXN GAA850 act 7.8 | GAA30 counter 119.3 | FXN GAA850 conf 34.3
COCC(=O)Nc1ccc2c(c1)C(=O)N(C)[C@@H]1CC[C@H](CC(=O)O)O[C@@H]1CO2	none (no result: FXN GAA850 act)
O=C(c1ccc(F)cc1)N1CC(=O)N2[C@H](CO)[C@H](c3ccc(-c4ccccc4)cc3)[C@H]2C1	none (no result: HIV Env fusion, FXN GAA850 act)
COc1ccc(CN(C)C[C@@H]2OCCCC[C@@H](C)Oc3ccc(NC(=O)CCC(F)(F)F)cc3C(=O)N([C@@H](C)CO)C[C@H]2C)cc1	none (no result: FXN GAA850 act)
CN1C(=O)c2cc(NC(=O)c3cccc(F)c3)ccc2OC[C@H]2O[C@H](CC(=O)NCC3CC3)CC[C@H]21	none (no result: HIV Env fusion, FXN GAA850 act)
O=C(Nc1ccc(F)cc1)Nc1ccc(N2CCOCC2)c2nonc12	F508del corr 11, FXN GAA850 act 8.2 | GAA30 counter 103 | FXN GAA850 conf 32
C[C@H](CO)N1C[C@H](C)[C@H](CN(C)Cc2ccc(Oc3ccccc3)cc2)OCc2cnnn2CCCC1=O	none (no result: PAX8 reporter, FXN GAA850 act)
OC[C@@H]1CN(Cc2ccc(-c3ccccc3)cc2)C[C@H](n2cnc3c(Nc4ccccc4)ncnc32)O1	none
O=C(Cn1c(=O)oc2cc(S(=O)(=O)N3CCCCCC3)ccc21)NC1CCCCCCC1	FXN GAA850 act 15.7 | GAA30 counter inactive | FXN GAA850 conf 15.7
CC(=O)N(C)C[C@H]1[C@H](c2ccc(-c3cccc(C#N)c3)cc2)[C@@H](CO)N1C(C)=O	none (no result: HIV Env fusion, FXN GAA850 act)
Cc1ccc(-c2cnc(-c3ccncc3)o2)cc1	none (no result: EWS-Fli inh, PAX8 reporter, F508del corr)
O=C1Nc2ccc(Br)cc2/C1=C/C(=O)c1ccc2c(c1)OCO2	EWS-Fli inh inconclusive, FXN GAA850 act 11 | GAA30 counter inactive | FXN GAA850 conf 9.9
CCOC(=O)c1ccc(NC(=O)c2ccccc2[N+](=O)[O-])cc1	none (no result: EWS-Fli inh, F508del corr)
CCN(C[C@H]1N[C@@](C)(C(=O)OC)[C@H]2C(=O)N(Cc3ccccc3)C(=O)[C@@H]12)C(=O)Nc1ccc(OC)cc1	FXN GAA850 act 9.4 | GAA30 counter 27 | FXN GAA850 conf 9.3
CCCC(=O)Nc1ccc2c(c1)C(=O)N(C)C[C@@H](OC)[C@H](C)CN(C(=O)CN(C)C)[C@H](C)CO2	none (no result: PAX8 reporter, HIV Env fusion, FXN GAA850 act)
C=CCOc1ccc2c(c1)C(=NO)c1cc(OCC=C)ccc1-2	FXN GAA850 act 8.0 (no result: PAX8 reporter, HIV Env fusion) | GAA30 counter 32 | FXN GAA850 conf 20
CCOc1ccc2c(c1)c1nc3ccccc3nc1n2C	FXN GAA850 act 7.7 | GAA30 counter 74.1 | FXN GAA850 conf 21.5
c1cnc(SCCOc2ccc3c(c2)CCC3)nc1	FXN GAA850 act 8.2 (no result: EWS-Fli inh, PAX8 reporter, F508del corr) | GAA30 counter 100.6 | FXN GAA850 conf 38.0
Cc1ccc(-c2nn3c(C)nnc3s2)cc1NC(=O)c1ccco1	FXN GAA850 act 14 | GAA30 counter 26 | FXN GAA850 conf inactive
